target: T1, ETS1 (UniProt P14921); assay: ETS1 binding intensity (PBM fluorescence), ETS1 alone (arbitrary fluorescence units); higher = stronger binding; details: ETS1 concentration 1 nM; RUNX1 concentration 0 nM
T1 sequence: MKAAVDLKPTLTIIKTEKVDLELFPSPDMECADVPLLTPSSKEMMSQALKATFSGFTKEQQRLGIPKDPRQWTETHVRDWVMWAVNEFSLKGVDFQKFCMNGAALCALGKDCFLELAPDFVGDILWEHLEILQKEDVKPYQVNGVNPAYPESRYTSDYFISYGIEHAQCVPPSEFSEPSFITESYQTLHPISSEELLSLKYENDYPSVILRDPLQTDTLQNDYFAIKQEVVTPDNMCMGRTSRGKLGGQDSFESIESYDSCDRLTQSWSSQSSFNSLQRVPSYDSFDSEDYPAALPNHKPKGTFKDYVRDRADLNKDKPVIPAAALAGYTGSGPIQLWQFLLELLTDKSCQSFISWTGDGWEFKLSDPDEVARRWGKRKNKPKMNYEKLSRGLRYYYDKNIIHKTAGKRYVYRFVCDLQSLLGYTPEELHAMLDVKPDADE
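Throughout, for RUNX1 binding intensity (PBM fluorescence), RUNX1 alone: Full-length recombinant human RUNX1 bound to double-stranded 36-bp genomic probes on a high-density microarray, scored as Alexa488 fluorescence per spot via anti-RUNX1 antibody, median of four replicate spots.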

Sequence	ETS1 binding intensity
TTACGTTAAGGAGGAAACTCTGTGGTTAAACTGTAG	597
CCGTGGAAGGAAACGCTGCCAACCGCAACAGAAATG	479
CCATGCACAACAGGATGTGGTTAGACAGTCAAAATT	6700
ATTTCGCTGAAAACAGGAAACCACGAAGCCCAGATG	3270
GAGTTCCGCCTCGCCGTTTGTCCCTTGCGGTACCCG	351
GCGCCCTCCAGGAAACGCCGCGGTTTACTGTCTGCC	1120
CTCACAGAGCAAGTAGGATGTGGTTTCCAGGGGCTG	781
TAGCCACTAACCGGAAACGTTAAACCACAGCTCCGT	10100
GTTGAGTTCCGGGGGAGGTTGAGTTCCTGCGGTCAA	397
CACCCGAACGGAAACACCTGCGGCTGAGGGGAGGGG	959
GGACGCTTCCGGTGGAAGGGAGCTGTTGCGGGGCTT	1410
ATAGTCTCTTCCTGTGTTGCAAACCACAGGTCCACC	743
TCAATGACAGGAAGTTTTTAAACCACATACGGCTAA	2780
ACACTGAGCTGAACGGAAATGTGGTTCTCACCTCAT	2670
AAGAAAAAGGGAGGATGTGGTTTAGCAAAAGCACTG	1420
GACTTTTACGGAAATAGCAGTCCAAAACCGCGTCTA	691
TGGGGACCACTGTCAGGATGTGGTCACTGGAGTCAC	1020
GCTCTTCACTTCCTGTGGCTCCCGCAGCGGCCGCCG	1920
GAAAAATGAAGTTTCCGCAGTAACCACAACACAGCC	556
TGTGTATGAGAACGGATATAGGTGGTTTTATAAGGA	1890

Sequence	ETS1 binding intensity
TGAAGTACTAGTCAAGGATGTGGTTTTACATAGCAG	586
TGTCCGCACCCCACTTCCGCCCCGCAGAGGGCAACG	2960
AGCTAGGACAGGATGTGAAAACCACACTGACAAAGT	2620
GAGGGGAGGATGTCTGAGCTTTTAATTGTGGTTTCA	370
CGGCAGGCAAGCAGGAAACCGCGAGTGGAGAAAGGG	1960
AGGGCATTTCCTTTGGGGCTGGTGGTCACGGACAAC	471
ACAGCTCACACAGGAAATACAAACCTCAAAAAGCAA	2600
CCCACTGCGCCAGGATGTGGTCAGGTCGGTGACGTT	1560
TTTATCATGAATGCAGGATGTGGGCAGACTCACAGC	2590
GTGGGGCAGGATGTGCTTGCCTGGCTGCGGTTGGAC	2170
GAAGGAAGTGGAGACAGTAAGGGGAAACCACAAACC	1060
TTCAACAAGGTTTTCCTGTGGTTACCCCATGCTTTG	364
CAGTGAACAGTTTCCTGTTCCTGTGGTTTTGACTTT	1230
TCAAGTTTGGTAACAGGATGTGGTAGGAGGAACACA	8320
CCTTGCAGCAACGGATGTGGGTTTTTTTTTTTCTTT	4030
TCATGCTGCTTCCTGCCCAACCCGCAGTTCCGATAA	890
AAACCAGAGGAAGTGGATTCCAACCACAAACCTCAC	750
CCCTTCCGCGTGGGTTGCACCTGCTAACCACAGAGC	329
ACACAGGAAGGACGCACGCTCCCGCCCCAACCACAT	690
AACATCCTGTGTAAAGAGAATTGAATGTGGTTTTCT	559

target: RUNX1 (UniProt Q01196); assay: RUNX1 binding intensity (PBM fluorescence), RUNX1 alone (arbitrary fluorescence units); higher = stronger binding; details: RUNX1 concentration 2 nM; ETS1 concentration 0 nM
Sequence (Q01196 whole entry): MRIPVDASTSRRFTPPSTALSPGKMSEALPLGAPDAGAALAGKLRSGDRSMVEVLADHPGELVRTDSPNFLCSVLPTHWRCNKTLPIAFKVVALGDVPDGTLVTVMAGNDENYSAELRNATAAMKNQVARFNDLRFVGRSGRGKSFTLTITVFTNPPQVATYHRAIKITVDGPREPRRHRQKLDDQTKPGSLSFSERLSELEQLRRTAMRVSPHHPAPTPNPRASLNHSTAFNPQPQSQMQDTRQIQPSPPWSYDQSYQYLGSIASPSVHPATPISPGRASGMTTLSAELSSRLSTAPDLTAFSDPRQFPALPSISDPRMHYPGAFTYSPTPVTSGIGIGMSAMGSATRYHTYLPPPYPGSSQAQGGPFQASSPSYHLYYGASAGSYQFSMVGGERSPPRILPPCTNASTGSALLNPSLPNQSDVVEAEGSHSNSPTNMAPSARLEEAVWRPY
Method: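 Cooperative gcPBM on 36-bp genomic probes with neighbouring ETS1 and RUNX1 sites. Recombinant human RUNX1 (2 nM) was incubated alone or with ETS1 (25 nM) and detected with anti-RUNX1 antibody plus Alexa488 secondary. Values are medians over 4 replicate spots; the RUNX1+ETS1 data were normalised to the RUNX1-only data. The probes sit in constant array flanks that are not printed.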

Sequence	RUNX1 binding intensity
TTACGTTAAGGAGGAAACTCTGTGGTTAAACTGTAG	1230
CCGTGGAAGGAAACGCTGCCAACCGCAACAGAAATG	1700
CCATGCACAACAGGATGTGGTTAGACAGTCAAAATT	875
ATTTCGCTGAAAACAGGAAACCACGAAGCCCAGATG	899
GAGTTCCGCCTCGCCGTTTGTCCCTTGCGGTACCCG	890
GCGCCCTCCAGGAAACGCCGCGGTTTACTGTCTGCC	912
CTCACAGAGCAAGTAGGATGTGGTTTCCAGGGGCTG	800
TAGCCACTAACCGGAAACGTTAAACCACAGCTCCGT	1180
GTTGAGTTCCGGGGGAGGTTGAGTTCCTGCGGTCAA	1220
CACCCGAACGGAAACACCTGCGGCTGAGGGGAGGGG	989
GGACGCTTCCGGTGGAAGGGAGCTGTTGCGGGGCTT	716
ATAGTCTCTTCCTGTGTTGCAAACCACAGGTCCACC	1050
TCAATGACAGGAAGTTTTTAAACCACATACGGCTAA	904
ACACTGAGCTGAACGGAAATGTGGTTCTCACCTCAT	774
AAGAAAAAGGGAGGATGTGGTTTAGCAAAAGCACTG	920
GACTTTTACGGAAATAGCAGTCCAAAACCGCGTCTA	868
TGGGGACCACTGTCAGGATGTGGTCACTGGAGTCAC	831
GCTCTTCACTTCCTGTGGCTCCCGCAGCGGCCGCCG	1090
GAAAAATGAAGTTTCCGCAGTAACCACAACACAGCC	1350
TGTGTATGAGAACGGATATAGGTGGTTTTATAAGGA	756

Sequence	RUNX1 binding intensity
TGAAGTACTAGTCAAGGATGTGGTTTTACATAGCAG	923
TGTCCGCACCCCACTTCCGCCCCGCAGAGGGCAACG	890
AGCTAGGACAGGATGTGAAAACCACACTGACAAAGT	919
GAGGGGAGGATGTCTGAGCTTTTAATTGTGGTTTCA	870
CGGCAGGCAAGCAGGAAACCGCGAGTGGAGAAAGGG	1010
AGGGCATTTCCTTTGGGGCTGGTGGTCACGGACAAC	723
ACAGCTCACACAGGAAATACAAACCTCAAAAAGCAA	1070
CCCACTGCGCCAGGATGTGGTCAGGTCGGTGACGTT	886
TTTATCATGAATGCAGGATGTGGGCAGACTCACAGC	691
GTGGGGCAGGATGTGCTTGCCTGGCTGCGGTTGGAC	877
GAAGGAAGTGGAGACAGTAAGGGGAAACCACAAACC	922
TTCAACAAGGTTTTCCTGTGGTTACCCCATGCTTTG	1040
CAGTGAACAGTTTCCTGTTCCTGTGGTTTTGACTTT	1420
TCAAGTTTGGTAACAGGATGTGGTAGGAGGAACACA	747
CCTTGCAGCAACGGATGTGGGTTTTTTTTTTTCTTT	1120
TCATGCTGCTTCCTGCCCAACCCGCAGTTCCGATAA	1120
AAACCAGAGGAAGTGGATTCCAACCACAAACCTCAC	1080
CCCTTCCGCGTGGGTTGCACCTGCTAACCACAGAGC	1090
ACACAGGAAGGACGCACGCTCCCGCCCCAACCACAT	901
AACATCCTGTGTAAAGAGAATTGAATGTGGTTTTCT	821
